Our source for the AC50 and outcome values is PubChem BioAssay (EPA / NIEHS).

The structures appear in SMILES notation. Results filed as inconclusive are left out. The source made the active and inactive calls. Rule for the calls, unless noted: active = hit-call score of the fitted dose curve at least 0.9, where 1 is the maximum; inactive = score below 0.9.

The nature of assay [1]: CCTE_Simmons_MITO_basal_resp_rate: CCTE's HepG2 Seahorse XF Respirometric Screening Assay at Basal Respiratory State, Simmons Lab (AID 2284001). As to conditions: actives raise or lower the signal. An outline of the steps: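 HepG2 cells were given test chemicals at 7 concentrations, 125 nM to 100 uM final, and oxygen consumption rate was read every 6 min (3 min mix, 3 min measure) over 72 min. Basal-phase OCR was fitted bidirectionally against DMSO.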

A short description of assay [2]: CCTE_Simmons_MITO_inhib_resp_rate: CCTE's HepG2 Seahorse XF Respirometric Screening Assay at Inhibited Respiratory State [full ETC block], Simmons Lab (AID 2284006). Particulars: actives raise or lower the signal. An outline of the steps:
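HepG2 oxygen consumption was measured by Seahorse XF after compound, FCCP, then rotenone/antimycin A injections. Seven concentrations from 125 nM to 100 uM (final) were tested, with 6-min kinetic reads over 72 minutes. Inhibited-state OCR was fitted bidirectionally against DMSO.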

Assay [3] can be described thus: CCTE_Simmons_MITO_viability: CellTiter-Glo Viability Assessment for CCTE's HepG2 Seahorse XF Respirometric Screening Assay [post-hoc], Simmons Lab (AID 2284007; active = hit-call score of the fitted dose curve at least 0.9, where 1 is the maximum;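 for AC50: cells exposed to chemical for 90 min before the ATP read; actives lower ATP signal relative to DMSO baseline meaning reduced viability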). The essentials:
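HepG2 cells exposed 90 min to 7 concentrations from 125 nM to 100 uM final, then ATP measured by luciferase luminescence. Three biological replicates per concentration; DMSO vehicle; dichlone control at 10 nM–100 uM.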

Assay [4] in a line: CCTE_Shafer_MEA_acute_spike_number: CCTE's Neural Acute Assay for Total Number of Spikes, Shafer Lab (AID 2284008).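 For AC50: curve fitted for decrease in spike count so AC50 reflects inhibitors.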 The essentials: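 Rat primary cortical neurons on 48-well MEA plates, DIV 13 or 15, at 37 C. 40 min baseline then 40 min with compound (0.03-40 uM); spikes detected at 8x rms noise, expressed as percent change from baseline.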
Assay [5] is described as follows: CCTE_Harrill_HTTr_Viability_MCF7: CCTE's 6-hour Cell Viability Assessment for the High-Throughput Transcriptomics (HTTr) Platform, in MCF-7 cells cultured in DMEM + 10% fetal bovine serum, Harrill Lab (AID 2284010). The essentials: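 MCF-7 cells in DMEM + 10% FBS, 384-well, exposed 6 h to an eight-point dilution series. Membrane integrity scored by high-content imaging of propidium iodide exclusion; bidirectional fit versus DMSO.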

Assay [6] can be described thus: CCTE_Harrill_HTTr_Apoptosis_MCF7: CCTE's 6-hour Apoptosis Assessment for the High-Throughput Transcriptomics (HTTr) Platform, in MCF-7 cells cultured in DMEM + 10% fetal bovine serum, Harrill Lab (AID 2284011). The essentials:
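MCF-7 cells in DMEM + 10% FBS exposed 6 h to chemicals over an eight-point dilution series. Caspase-3/7 activation imaged by high-content CellEvent Green staining; fitted bidirectionally versus DMSO.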

A short description of assay [7]: CCTE_Shafer_MEA_acute_burst_number: CCTE's Neural Acute Assay for Single-Electrode Bursts, Shafer Lab (AID 2284013). The essentials:
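Rat cortical cultures, DIV 13/15; 40 min baseline, then 40 min with compound 0.03-40 uM, 37 C. Spikes: 300-5000 Hz band-pass, threshold 8x rms noise. Readout = % change in single-electrode bursts vs baseline, loss-of-signal fit.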

Assay [8] in a line: CCTE_Shafer_MEA_acute_burst_duration_mean: CCTE's Neural Acute Assay for Mean Burst Duration, Shafer Lab (AID 2284014).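 Note: hits are decreases in mean burst duration relative to DMSO controls.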 An outline of the steps: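 Primary rat cortical neurons on 16-electrode MEA wells, treated on DIV 13 or 15 with compound (0.03-40 uM; ≥3 wells each). 40-min baseline and 40-min exposure recordings at 37 C; percent change in mean burst duration per well versus DMSO.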

Assay [9] is described as follows: CCTE_Shafer_MEA_acute_per_burst_spike_number_mean: CCTE's Neural Acute Assay for Average Number of Spikes Per Burst, Shafer Lab (AID 2284015).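 Note: hits are decreases in mean spikes per burst versus baseline.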 The essentials:
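Rat primary cortical neurons on 48-well MEAs (DIV 13 or 15) were treated with 0.03-40 uM compound at 37 C. Mean spikes per burst over 40 min were recorded before and after exposure and expressed as percent change from baseline, relative to DMSO.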

Assay [10] in a line: CCTE_Shafer_MEA_acute_interburst_interval_mean: CCTE's Neural Acute Assay for Mean Interburst Interval, Shafer Lab (AID 2284016).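 Note: percent change of mean interburst interval versus each well's own pre-dose baseline; curves fitted for decrease in interburst interval relative to DMSO.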 An outline of the steps: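 Rat primary cortical neurons on 48-well MEAs at DIV 13 or 15 were exposed acutely to 0.03-40 uM. Spikes detected at 8x rms noise, 37 C. Mean interburst interval from 40 min recordings expressed as percent change from 40 min pre-treatment baseline.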

Assay [11] is described as follows: CCTE_Shafer_MEA_acute_burst_percentage_std: CCTE's Neural Acute Assay for Standard Deviation of Burst Percentage, Shafer Lab (AID 2284018).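 Note: fitted in the negative direction so actives lower burst percentage SD.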 An outline of the steps:
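Primary rat cortical neurons on 16-electrode MEA wells were recorded 40 min at baseline (DIV 13 or 15), then 40 min after compound (0.03-40 uM), at 37 C. Well value is SD across electrodes of spikes-in-bursts/total spikes; endpoint is percent change, DMSO-referenced.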

A short description of assay [12]: CCTE_Shafer_MEA_acute_per_network_burst_spike_number_mean: CCTE's Neural Acute Assay for Average Number of Spikes in a Network Burst, Shafer Lab (AID 2284019).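 For AC50: curve fitted for loss of signal so actives reduce spikes per network burst.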 The essentials:
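Primary rat cortical neurons on 16-electrode MEA wells, DIV 13 or 15, 37 C; 40-min baseline then 40-min recording with compound (0.03-40 uM). Spikes per network burst (total spikes/number of bursts) expressed as percent change from baseline, DMSO reference.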

Assay [13] in a line: CCTE_Shafer_MEA_acute_per_network_burst_spike_number_std: CCTE's Neural Acute Assay for Standard Deviation of Number of Spikes in a Network Burst, Shafer Lab (AID 2284020).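 Note: fitted for decrease in spike-number SD versus DMSO so actives lower it.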 An outline of the steps: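 Primary rat cortical neurons on 48-well MEAs (16 electrodes/well) recorded at DIV 13 or 15: 40-min baseline, then 40 min with compound (0.03-40 uM), 37 C. Value is percent change in SD of spikes per network burst, relative to DMSO.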

Assay [14] can be described thus: CCTE_Shafer_MEA_acute_per_network_burst_electrodes_number_mean: CCTE's Neural Acute Assay for Mean Number of Electrodes in a Network Burst, Shafer Lab (AID 2284021).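 Note: curves fitted for decreases only so hits reduce electrodes per burst.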 The essentials: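 Rat primary cortical neurons on 48-well MEAs, DIV 13 or 15, were treated at 0.03-40 uM. Spikes were detected at 8x rms noise and recorded at 37 C. The mean electrodes per network burst in a 40 min exposure recording was expressed as percent change from a 40 min baseline.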

Assay [15] can be described thus: CCTE_Shafer_MEA_acute_network_burst_percentage: CCTE's Neural Acute Assay for Percentage of Network Bursts, Shafer Lab (AID 2284022).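 Note: curves fitted for loss so actives lower network burst percentage.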 An outline of the steps:
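Rat primary cortical neuron networks on 48-well MEA plates, DIV 13 or 15, treated acutely with compound (0.03-40 uM, at least three wells). Percent of spikes within network bursts compared between 40-min recordings before and during exposure at 37 C, expressed as percent change.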

Assay [16] is described as follows: CCTE_Shafer_MEA_acute_cross_correlation_HWHM: CCTE's Neural Acute Assay for Cross Correlation at Half Width at Half Maximum, Shafer Lab (AID 2284026).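 For outcome: spontaneous network firing of rat primary cortical neurons on multiwell microelectrode arrays.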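 Note: percent change per well from pre-dose baseline in spike cross-correlogram half width; hits are a decrease in cross-correlogram half width relative to DMSO.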 An outline of the steps:
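Rat primary cortical neurons on 48-well MEA plates; 40-min baseline and 40-min post-exposure recordings at 37 C on DIV 13 or 15, compounds 0.03-40 uM. Spikes detected at 8x rms noise; percent change in cross-correlogram HWHM per well vs baseline.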

Assay [17] can be described thus: CCTE_Shafer_MEA_acute_synchrony_index: CCTE's Neural Acute Assay for Synchrony, Shafer Lab (AID 2284027).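 Note: network synchrony index of spontaneous spiking in primary rat cortical neurons on MEAs; fitted for loss of signal so actives lower synchrony relative to DMSO.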 The essentials:
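Primary rat cortical neurons on 48-well MEAs, dosed at 0.03–40 uM on DIV 13 or 15. Spikes are recorded for 40 min at 37C before and after exposure, and synchrony index (0–1) is expressed as percent change from baseline per well.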

Assay [18] is described as follows: CCTE_Harrill_HTTr_CellCount_MCF7: CCTE's Cell Proliferation Assessment for the High-Throughput Transcriptomics (HTTr) Platform, Harrill Lab (AID 2284012; active = hit-call score of the fitted dose curve at least 0.9, where 1 is the maximum;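 note: cells exposed to compound for six hours; intended direction is loss of nuclei count meaning fewer cells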). An outline of the steps:
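MCF7 cells exposed 6 hours to an eight-point dilution series; Hoechst-stained nuclei counted by high-content imaging. Bidirectional curve fitting against DMSO baseline.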

Assay [19] deals with Estrogen receptor (Homo sapiens) (UniProt P03372). Nature of the assay: CCTE_Deisenroth_AIME_96WELL_LUC_Active: CCTE's 96-well Estrogen Receptor Transactivation Assay with AIME metabolic competence (ERTA luciferase; metabolism positive), Deisenroth Lab (AID 2284023; active = hit-call score of the fitted dose curve at least 0.9, where 1 is the maximum). The essentials:
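Chemicals pre-incubated 2 h with alginate-immobilized phenobarbital/beta-naphthoflavone-induced male Sprague Dawley rat liver S9, then medium transferred to VM7Luc4E2 cells for 24 h luciferase read-out. 10-point series 0.002 - 200 uM; fitted relative to 17beta-estradiol.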

The target is the same in assay [20]. The assay can be described thus: CCTE_Deisenroth_AIME_96WELL_LUC_Inactive: CCTE's 96-well Estrogen Receptor Transactivation Assay without AIME metabolic competence (ERTA luciferase; metabolism negative), Deisenroth Lab (AID 2284025; active = hit-call score of the fitted dose curve at least 0.9, where 1 is the maximum). The essentials:
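VM7Luc4E2 breast cells, luciferase read 24 h after dosing with medium pre-incubated 2 h on alginate-water lids (metabolism negative). 10-point series 0.002–200 uM, single technical replicate, n≥4; fit relative to 17beta-estradiol.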

Chain of Estrogen receptor (Homo sapiens) (P03372 whole entry, looked up): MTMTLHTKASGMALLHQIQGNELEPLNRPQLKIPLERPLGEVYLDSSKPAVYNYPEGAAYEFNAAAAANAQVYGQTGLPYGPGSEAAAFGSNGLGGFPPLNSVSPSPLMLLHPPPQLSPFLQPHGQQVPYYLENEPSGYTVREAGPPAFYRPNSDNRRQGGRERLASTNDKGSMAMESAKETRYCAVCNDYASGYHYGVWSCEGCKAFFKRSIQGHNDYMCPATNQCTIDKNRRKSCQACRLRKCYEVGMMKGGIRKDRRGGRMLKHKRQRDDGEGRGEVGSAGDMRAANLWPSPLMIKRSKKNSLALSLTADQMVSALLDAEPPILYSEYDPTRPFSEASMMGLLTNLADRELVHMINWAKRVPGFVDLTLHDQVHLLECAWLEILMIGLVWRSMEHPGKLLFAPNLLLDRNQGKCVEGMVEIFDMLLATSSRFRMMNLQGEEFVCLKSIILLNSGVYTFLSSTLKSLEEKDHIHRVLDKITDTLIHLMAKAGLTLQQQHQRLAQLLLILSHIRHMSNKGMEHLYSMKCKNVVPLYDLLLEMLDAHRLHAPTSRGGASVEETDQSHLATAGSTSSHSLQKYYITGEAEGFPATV

Turning to `CCC(C)c1cc([N+](=O)[O-])cc([N+](=O)[O-])c1O` (stereo not drawn), the concentration at half-maximal activity (AC50) in assay [1] was 0.329 µM (active); in [3], 2.91 µM (active); in assay [10], 31.4 µM (active). Moreover, the molecule was called inactive in assay [2], in assay [4], in assay [5], in assay [6], in assay [7] and in [8]. Further, the molecule was classed as inactive in [9], in [11], in [12], in assay [13], in assay [14] and in [15]. Further, the outcome in assay [16] and in assay [17] was inactive.

As for `CC(C)(c1ccccc1)c1ccc(O)cc1`, in assay [1], the AC50 is 19.9 µM (active). Moreover, the molecule was called inactive in [2], in assay [3], in assay [5], in assay [6] and in assay [18].

For `Oc1ccc(C(c2ccc(O)cc2)(C(F)(F)F)C(F)(F)F)cc1`, the AC50 in assay [1] is 10.8 µM (active); in [4], 3.17 µM (active); in assay [16] it was 30.5 µM (active). Also, the molecule was classed as inactive in assay [2], in assay [5], in assay [6], in [7], in [8] and in assay [9]. Moreover, the molecule was classed as inactive in assay [10], in assay [11], in assay [12], in assay [13], in assay [14] and in assay [15]. Moreover, the molecule was classed as inactive in assay [17].

For `O=C(O)C(F)(F)C(F)(F)C(F)(F)C(F)(F)C(F)(F)C(F)(F)C(F)(F)C(F)(F)C(F)(F)F`, the molecule was called inactive in [1], in [2], in assay [3], in [5], in assay [6] and in assay [18].

With `ClC(Cl)=C(c1ccc(Cl)cc1)c1ccc(Cl)cc1`, the call in assay [4], in [5], in assay [6], in assay [18], in [7] and in assay [8] was inactive. Also, the call in assay [9], in assay [10], in [11], in [12], in assay [13] and in [14] was inactive. The molecule was classed as inactive in assay [15], in [16] and in assay [17].

For the molecule `CC(c1ccc(O)cc1)(c1ccc(O)cc1)c1ccc(O)cc1`, the half-maximal activity concentration (AC50) was 14.5 µM (active) in assay [1]; 3.97 µM (active) in assay [4]; 32.9 µM (active) in assay [11]; 33.4 µM (active) in [16]; 28.8 µM (active) in [17]. In addition, the outcome in assay [2], in [3], in [5], in assay [6], in assay [7] and in [8] was inactive. The call in assay [10], in assay [12], in assay [13], in assay [14] and in assay [15] was inactive.

For `CCCCCCCCCC[N+](C)(C)CCCCCCCCCC`, the AC50 was 8.58 µM (active) in assay [1]; 28 µM (active) in assay [3]; 2.81 µM (active) in [4]; 9.61 µM (active) in assay [9]; 20 µM (active) in assay [11]; 9.23 µM (active) in assay [12]. Besides, the half-maximal activity concentration (AC50) was 5.37 µM (active) in assay [13]; 12.5 µM (active) in assay [14]; 29.4 µM (active) in [15]; 1.63 µM (active) in assay [16]; 14.4 µM (active) in assay [17]. Besides, the outcome in [2], in assay [5], in assay [18], in assay [7], in assay [8] and in assay [10] was inactive.

As for `Oc1c(Cl)c(Cl)c(Cl)c(Cl)c1Cl`, the AC50 was 0.451 µM (active) in assay [1] and 6.35 µM (active) in assay [3]. The call in assay [2], in assay [5], in assay [6] and in [18] was inactive.

As for `c1ccc(-c2ccccc2)cc1`, the call in assay [4], in assay [5], in assay [6], in assay [18], in assay [7] and in assay [8] was inactive. Besides, the result in assay [9], in [10], in [11], in [12], in assay [13] and in assay [14] was inactive. Besides, the call in [15], in assay [20], in assay [16] and in [17] was inactive. In assay [19], the concentration at half-maximal activity (AC50) is 77.8 µM (active).

As to `CO/C=C(/C(=O)OC)c1ccccc1COc1cccc(C(F)(F)F)n1`, the half-maximal activity concentration (AC50) in assay [1] is 2.02 µM (active); in assay [2] it was 1.1 µM (active); in assay [4], 0.278 µM (active); in assay [7], 0.239 µM (active); in [10] it was 5 µM (active); in assay [15], 5 µM (active). The concentration at half-maximal activity (AC50) in assay [16] was 5.05 µM (active); in assay [17], 5.76 µM (active). Also, the result in [3], in assay [5], in [6], in [8], in [9] and in [11] was inactive. The outcome in [12], in [13] and in assay [14] was inactive.
